# In the library only some 2.3% were active in any assay of this set; here they are far more common.
# PTHR1 ag – qHTS for PTHR1 Agonists: Primary Screen. HEK293 GP2 PTHR1 cells, GloSensor cAMP luminescence, 1 h. Potency, µM (top dose mostly 115 µM), inactives show at the top dose activation, most hits filed as activators. 410,000 compounds, 0.075% hits; further: nearly all actives have a fitted effect of over 55% in size
# Target sequence (Q03431 whole entry, looked up): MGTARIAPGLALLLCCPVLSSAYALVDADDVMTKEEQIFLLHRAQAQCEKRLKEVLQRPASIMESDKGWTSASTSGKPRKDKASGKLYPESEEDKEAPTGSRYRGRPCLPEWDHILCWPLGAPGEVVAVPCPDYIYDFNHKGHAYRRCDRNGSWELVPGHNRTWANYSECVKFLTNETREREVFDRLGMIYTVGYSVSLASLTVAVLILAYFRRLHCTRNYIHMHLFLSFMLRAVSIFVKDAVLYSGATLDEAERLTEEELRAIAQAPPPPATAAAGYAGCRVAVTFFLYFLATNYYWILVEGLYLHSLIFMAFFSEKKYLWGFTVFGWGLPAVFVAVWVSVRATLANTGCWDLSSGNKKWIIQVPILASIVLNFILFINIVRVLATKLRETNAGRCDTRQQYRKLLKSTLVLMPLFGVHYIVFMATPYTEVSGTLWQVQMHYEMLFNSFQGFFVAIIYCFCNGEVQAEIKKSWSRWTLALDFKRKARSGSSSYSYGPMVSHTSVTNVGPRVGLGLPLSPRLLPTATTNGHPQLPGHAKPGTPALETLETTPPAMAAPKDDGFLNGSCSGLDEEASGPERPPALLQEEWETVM
#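 HEK-293-derived GP2 cells expressing PTHR1 and a GloSensor cAMP reporter, 3,000/well, plated overnight, given luciferin plus IBMX (each 0.5 mM as added) for 1 h at 37 °C, then compound for 1 h at 37 °C. Luminescence was read after 15 min at room temperature.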
# GLP-1R agonist – qHTS of GLP-1 Receptor Agonists. Potency, µM (doses to about 45.6 µM), for the others: top-dose activation, most hits filed as activators. HEK293 GLP-1R CRE-luciferase, luminescence, 4-6 h; cells express a hypersensitive GLP-1R form. 380,000 compounds, 0.007% hits. Glucagon-like peptide 1 receptor (Homo sapiens), P43220; further: % of control where 0% means no effect
# 12-LOX inh – Primary qHTS assay for inhibitors of human arachidonate 12S-lipoxygenase (ALOX12): Round 2; Polyunsaturated fatty acid lipoxygenase ALOX12 (Homo sapiens), P18054; purified 12hLO, xylenol orange hydroperoxide absorbance; Potency, µM (top dose mostly 108 µM), without a hit: at the top dose activity change, negative = inhibition, most hits filed as inhibitors; 580,000 compounds, 1.1% hits; further: on the % scale 0 is the no-effect control and ±100 the full control effect
#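 Purified human 12hLO at 150 nM in 25 mM Hepes, 0.01% Triton X-100, pH 7.0, preincubated 15 min at room temperature with compound. Reaction started with 40 uM arachidonic acid, 30 min at room temperature. Hydroperoxide measured by Fe-xylenol orange, 573/405 nm absorbance ratio.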
# GLP-1R inv ag – qHTS of GLP-1 Receptor Inverse Agonists (Inhibition Mode) | Glucagon-like peptide 1 receptor (Homo sapiens), P43220 | HEK293 GLP-1R CRE-luciferase, luminescence, 24 h; GLP-1R form is constitutively active | Potency, µM (top dose mostly 38.3 µM), for inactives: at the top dose activity change, negative = inhibition, hits mostly inhibitors | 410,000 compounds, 1.6% hits; further: on the % scale 0 is the no-effect control and ±100 the full control effect; nearly all actives have a fitted effect of over 55% in size
#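 Seeding at 200 cells/uL, 12 h culture, 24 hr compound treatment, then luciferase reagent and a luminescence read; cells are HEK293 stably expressing a constitutively active GLP-1R plus cAMP-responsive luciferase.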
# GRP78 ERSR act – qHTS for Inducers of the Endoplasmic Reticulum Stress Response (ERSR) in Human Glioma: qHTS. AID 602332, 2012. 420,000 compounds, 0.02% hits. Potency, µM, without a hit: at the top dose activation, hits mostly activators. U87-MG GRP78 promoter luciferase reporter, 16 h; further: series mostly up to about 76 µM; % of control where 0% means no effect; nearly all actives have a fitted effect of over 35% in size
#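 ERSR induction read as luciferase luminescence (Bright-Glo, 10 min at room temperature) in stably transfected human U87-MG glioma cells exposed to compounds for 16 h, using GRP78 as sensor.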
# GLS inhibitor – qHTS for Inhibitors of Glutaminase (GLS). GLS enzymatic activity, qHTS titration. Potency, µM (highest dose often 45.5 µM), without a hit: at the highest dose activity change, negative = inhibition, hits mostly inhibitors. 410,000 compounds, 0.21% hits. AID 624170, 2012; further: on the % scale 0 is the no-effect control and ±100 the full control effect
#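 Compounds were pin-transferred onto hKGA, after which L-glutamine (1 mM solution) and a detection mix of glutamate oxidase, HRP and Amplex Red were added. Initial and 30 min RT fluorescence reads were collected.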
# * marks the source's active call; other numbers are inactive results; i = inactive; ? = inconclusive; · = not tested or not shown; ! = repeats disagree; [ ] = dose if it differs, or a comment. The call rests on the fitted dose curve; in most records, active means well fitted curve in the direction sought with a large enough effect; inconclusive means small, poorly fitted or top-dose-only effect, or another doubt; inactive means no such curve, though single readings can be large; an effect the other way counts as inactive or inconclusive. Potency means the concentration at half of the fitted maximal effect.
SMILES,PTHR1 ag,GLP-1R agonist,12-LOX inh,GLP-1R inv ag,GRP78 ERSR act,GLS inhibitor
CCCOC1CCCN(C(=O)c2ccc(OC3CCN(C(=O)COC)CC3)cc2)C1 (configuration not stated),i,-5.6%,-9.7%,11.2µM*,0.9%,0.0%
COc1ccc(CCNC(=O)c2cc(-c3ccco3)nc3ccccc23)cc1,-6.9%,0.5%,?,-4.5%,-0.4%,186.1%
Cn1c(-c2ccc(Cl)cc2)cnc1NCc1cc2c(cc1[N+](=O)[O-])OCO2,-20.9%,-1.8%,?,3.98µM*,-4.5%,11.9%
O=C(N/N=C/c1cc(Cl)cc([N+](=O)[O-])c1O)NC12CC3CC(CC(C3)C1)C2,-37.3%,-5.7%,?,?,-1.9%,8.91µM*
O=C1/C(=C/c2ccccc2F)CCc2ccccc21,·,·,3.16µM*,·,·,·
CCC(C)(C)C1CCC2(CC1)NC(=O)N(CC(=O)NC(C)CCc1ccccc1)C2=O (configuration not stated),i,5.7%,-18.9%,3.55µM*,-3.1%,2.0%
CCOC(=O)C1(CCCc2ccccc2)CCN(Cc2ccn[nH]2)CC1,i,12.5%,-7.9%,4.47µM*,-2.5%,1.0%
COc1cc(NC(=O)c2ccc(C#N)cc2F)ccc1NC(=O)c1cc2ccccc2o1,·,·,-12.6%,·,·,·
CCOC(=O)c1ccc2ncc(C(=O)OCC)c(NCCCOC(=O)c3cccnc3)c2c1,·,·,76.0%,·,·,·
Cc1ccc(-c2nc3n(n2)C(c2ccccc2C)C=C(c2ccc(Cl)cc2)N3)cc1 (configuration not stated),-3.5%,-2.4%,-10.2%,?,-1.6%,-4.6%
c1ccc(OCC2CN(Cc3ccncc3)CC23CN(c2ccccc2)C3)cc1 (configuration not stated),·,·,30.4%[176 µM],·,·,·
COc1ccc(N(C(=O)c2ccccc2)S(=O)(=O)c2cccs2)cc1,i,7.7%,10.7%,?,31.6µM*,?
C=CCNc1nc(N)c(C(=O)c2ccc(Cl)cc2)s1,·,·,-65.7%,·,·,·
CCOc1cc(N2CCOCC2)c(OCC)cc1NC(C)C(=O)N1CCN(CC)CC1 (configuration not stated),i,0.1%,3.16µM*,22.9%,-3.5%,?
O=C(Nc1ccccc1-c1nc(Cc2ccccc2)no1)c1ccncc1,·,·,16.5%,·,·,·
O=C(CN(CCc1ccccc1)S(=O)(=O)c1ccccc1)NCc1ccc(Cl)cc1,-55.9%,·,-14.0%,?,-5.5%,-2.7%
Cc1noc(C)c1-c1nc(NCc2cccs2)c2ccccc2n1,·,·,28.2µM*,·,-3.6%,·
O=C(Nc1cc(Cl)cc(Cl)c1)c1ccc(F)c(S(=O)(=O)NC2CCCCC2)c1,-17.8%,·,?,?,-0.1%,-4.1%
COc1ccc(-c2nc(Cn3c(SCc4ccc(F)cc4)nc4cccnc43)c(C)o2)cc1,-27.4%,·,-5.0%,-5.5%,-4.3%,2.7%
O=C(NNC(=O)C1CCC(c2ccccc2)CC1)c1ccc(Br)cc1 (configuration not stated),·,·,-43.9%,·,·,·
Cc1c(Cl)sn(-c2ccc(Cl)cc2)c1=O,-42.6%,7.6%,4.47µM*,?,-12.7%,?
COc1ccc(C(=O)N(c2ccc(OC)cc2)S(=O)(=O)c2cccs2)cc1,i,4.8%,-6.8%,?,-3.8%,4.4%
CC(C)N(CC(O)COCc1ccccc1Cl)CC(O)COc1cccc2ccccc12 (configuration not stated),·,·,-50.6%,·,·,·
COc1ccc(F)cc1C(=O)C1CCCN(Cc2cn(C)c3ccccc23)C1 (configuration not stated),-39.4%,6.2%,-4.1%,3.55µM*,-4.4%,8.7%
CCn1cc(-c2cc(C(=O)OC)c3ccccc3n2)c(C)n1,·,·,27.5%,·,·,·
SMILES,PTHR1 ag,GLP-1R agonist,12-LOX inh,GLP-1R inv ag,GRP78 ERSR act,GLS inhibitor
Cc1onc(-c2ccccc2)c1C(=O)NN=Cc1cc(Cl)cc(Cl)c1O,·,·,12.6µM*,·,·,·
Cc1c(O)ccc(/C=N/Nc2nc(-c3cccnc3)nc3ccccc23)c1O,i,11.9%,13.7%,10µM*,7.0%,24.1%
CN(Cc1ccccc1N1CCCC1)C(=O)c1cc2ccccc2o1,-24.0%,14.0%,-4.9%,10µM*,-1.7%,14.6%
CC(C)(CNC(=O)C1(c2ccccc2)CCC1)C(N)=O,·,·,-12.5%,·,·,·
CCOC(=O)c1c(/N=C/N(C)C)sc(/C=N/Nc2ccccc2)c1-c1ccc(Cl)cc1,-0.1%,0.4%,?,10µM*,-3.5%,18.3%
COC(=O)C1=C(C)N(Cc2ccccc2)C(=O)/C1=C\c1ccco1,-3.3%,4.0%,-20.0%,?,-3.3%,-6.3%
CCCCN(C)CCNC(=O)c1cc2c(-c3ccccc3F)nn(C)c2s1,i,-0.2%,19.8%,10µM*,-3.5%,1.1%
NC(CSC1(c2ccc(Cl)cc2)c2ccccc2-c2ccccc21)C(=O)O (configuration not stated),-23.8%,-3.7%,?,7.94µM*,-5.0%,-3.0%
CCOc1ccc(NC(=O)c2c(NCc3cccnc3)sc3c2CCC(C)C3)cc1 (configuration not stated),i,·,39.8µM*,8.8%,-1.6%,?
Cc1ccccc1NC(=O)c1cn(-c2ccccc2)nc1-c1ccccc1,-32.8%,5.5%,-17.2%,10µM*,-3.0%,-5.1%
CCOC(=O)c1scc(-c2ccc(C)cc2)c1S(=O)(=O)N1CCN(c2ccccc2F)CC1,-29.7%,·,-10.4%,7.94µM*,-2.0%,-6.0%
CC(=O)C1=C(O)C(CSCc2ccccc2)N(C)C1=O (configuration not stated),24.0%,2.5%,10µM*,19.7%,-4.1%,1.8%
COCCN[C@H]1C[C@@H]2c3[nH]c4ccccc4c3C[C@@H](C(=O)OC)N2[C@H](c2ccccc2)C1,·,·,1.6%[176 µM],·,·,·
Cc1ccc(C(=O)Nc2cccc(-c3nc4ccccc4o3)c2)c(Cl)c1,i,·,-9.4%,1.5%,-2.9%,-4.4%
CCc1cccc(CC)c1NC(=S)NCCc1c(C)[nH]c2ccc(C)cc12,24.5%,-1.3%,?,7.94µM*,-3.9%,-3.7%
O=c1c2c(-c3cccs3)csc2ncn1-c1ccccc1,i,25.4%,-11.4%,?,6.0%,4.8%
Cc1cc(NC(=O)c2ccccc2-c2ccccc2)ccc1Br,-26.5%,0.7%,1.6%,10µM*,-1.8%,22.8%
Fc1cccc(Cl)c1CNc1ccc(N2CCCC2)cc1,-7.7%,8.6%,31.6µM*,2.8%,-1.5%,7.94µM*
CCCNC(=O)[C@@H]1CCCN1[C@@H](C(=O)NC)c1ccc(OC)cc1,·,·,10µM*,·,·,·
O=C1CCCC2=C1C(c1ccsc1)CC(=O)N2c1cccc(C(F)(F)F)c1 (configuration not stated),·,·,4.6%,·,·,·
CN1CCN(S(=O)(=O)c2ccc(Cc3ccc(S(=O)(=O)N4CCN(C)CC4)cc3)cc2)CC1,i,-9.0%,11.0%,5.62µM*,-2.4%,1.2%
